# Compound activity (PubChem BioAssay)
# M18AAP inhibitor = blocks P. falciparum M18 aspartyl aminopeptidase | hit rate 1.2% among 290,000 | recombinant PfM18AAP, H-Glu-NHMec fluorogenic cleavage | AID 1822 | inhibition, % at 7.35 µM;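 active = inhibition above the campaign mean inhibition over all tested compounds plus 3 SD, cut at about 28% in these data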;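 also: 0% = plate median of test compound wells and 100% = 2 mM ZnCl2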
# UHRF1 MBD2 ctr = UHRF1 methyl-DNA binding inhibition; Q96T88; UHRF1 binding to methylated oligo, TR-FRET; inhibition, % at 4.4 µM; hit rate 0.75% among 370,000;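 also: UHRF1 SRA domain binding a hemimethylated CpG hairpin DNA probe; 0% = median of test compound wells and 100% = reference inhibitor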
# PfGluPho inh = PfG6PD (Plasmodium falciparum) enzyme inhibition; PfGluPho enzyme, NADPH resazurin-diaphorase fluorescence; inhibition, % at 20 µM; hit rate 0.78% among 350,000; AID 504690;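 active = inhibition reaching at least a set limit at 20 µM in the primary screen, cut at about 59% in these data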;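 also: 0% = DMSO wells with substrate and 100% = DMSO wells lacking glucose-6-phosphate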
# MBD2 inh = inhibitors of human MBD2 binding to methylated oligonucleotide; inhibition, % at 4.4 µM; hit rate 0.31% among 370,000; TR-FRET; AID 686964; Q9UBB5; in the data active = inhibition above about 13%
# PRMT1 FP inh = PRMT1 (human) inhibition, primary screen; Q99873; recombinant PRMT1, activity-based probe fluorescence polarization; inhibition, % at 2.79 µM; hit rate 1.3% among 370,000; AID 652257;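 active = inhibition above about 21% made by adding two undisclosed values, limit read from the data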
# Target sequence (Q99873 whole entry, looked up): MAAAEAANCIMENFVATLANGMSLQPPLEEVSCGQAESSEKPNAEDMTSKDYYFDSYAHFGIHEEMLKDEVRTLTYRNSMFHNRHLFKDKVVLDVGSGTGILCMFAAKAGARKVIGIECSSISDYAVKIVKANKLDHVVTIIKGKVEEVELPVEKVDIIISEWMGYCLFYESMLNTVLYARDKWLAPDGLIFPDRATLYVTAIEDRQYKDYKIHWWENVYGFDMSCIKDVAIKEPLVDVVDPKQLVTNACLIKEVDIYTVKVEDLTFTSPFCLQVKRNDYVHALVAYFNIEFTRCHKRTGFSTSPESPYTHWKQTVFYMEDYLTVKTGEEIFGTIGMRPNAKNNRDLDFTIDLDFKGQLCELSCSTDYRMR
# UHRF1 ctr MBD2 = inhibits human UHRF1 binding to methylated oligonucleotide, MBD2 counter-screen; TR-FRET; hit rate 25% among 1,000; shares compounds with MBD2 inh; inhibition, % at 4.4 µM;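 also: UHRF1 SRA domain binding a labeled hemimethylated CpG hairpin DNA; 0% = vehicle only and 100% = reference inhibitor with vehicle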
# MBD2 confirm = MBD2-DBD methyl-DNA binding inhibition, TR-FRET confirmation; shares compounds with MBD2 inh; TR-FRET MBD2-DBD binding to methylated oligonucleotide; inhibition, % at 4.4 µM; hit rate 26% among 1,000; AID 720531; in the data active = inhibition above about 14%
# Numbers without * were called inactive; / = no result shown. An excerpt weighted towards active compounds, which were near 3.3% of everything screened. Rule as the data show it, unless noted: active = inhibition above about 21%; inactive = the rest.
SMILES,M18AAP inhibitor,UHRF1 MBD2 ctr,PfGluPho inh,MBD2 inh,PRMT1 FP inh,UHRF1 ctr MBD2,MBD2 confirm
CCC1CCc2c([nH]c3ccccc3c2=O)O1 (stereo not drawn),5,22*,2,13*,2,6,0
CC(Sc1nnnn1C)C(=O)Nc1nc(-c2ccc(F)c(F)c2)cs1 (stereo not drawn),/,27*,12,18*,8,2,4
O=C(/C=C/c1ccco1)NC(=S)Nc1ccc(C(=O)O)cc1,29*,87*,4,48*,24*,75*,30*
C[C@@H]1CN([C@@H](C)CO)C(=O)CCCn2cc(nn2)CO[C@H]1CN(C)C(=O)Nc1ccccc1,/,-1,/,-3,-3,/,/
O=C(CN1CCN(c2nc(-c3ccccc3)cs2)CC1)Nc1ccc(Cl)c(Cl)c1,/,-1,/,2,-5,/,/
COc1cc2nc(N3CCNCC3)nc(N)c2cc1OC,-3,14,32,14*,-1,32*,27*
COc1ccc(C(=O)NCCN(C)C)c2nc3ccccc3cc12,/,-2,13,36*,0,16,70*
CN(C)c1ccc(NC(=O)C(=O)C2C(=O)Nc3ccccc32)cc1 (stereo not drawn),11,-4,-23,4,-3,/,/
CN=c1scc(-c2cccs2)n1/N=C/c1ccccc1O,6,0,6,0,-2,/,/
Cc1cc(C)c(Cn2cnc3ccccc32)c(C)c1,3,-1,-6,-5,1,/,/
Cc1cc(Br)ccc1NC(=O)CNC(=O)c1cnn(C)c1,/,1,6,18*,-4,7,2
CC1CN(S(=O)(=O)c2cccc(C(=O)OCc3cc(=O)oc4cc(O)ccc34)c2)CC(C)O1 (stereo not drawn),-7,3,4,0,0,/,/
Cc1ccc2nc(-c3cccc(Br)c3)c(Cc3ccccc3)n2c1,/,20,/,6,-3,/,/
O=C(Nc1ccc(-c2nc3ccccc3[nH]2)cc1)c1ccc2c(c1)OCO2,4,6,-7,14*,-3,9,10
O=C(CCCCn1c(=O)c2ccccc2n(Cc2ccccc2)c1=O)NC1CCN(Cc2ccccc2)CC1,7,27*,-1,13*,6,4,2
Cc1[nH]n(-c2ccccc2)c(=O)c1C(c1ccc(C(=O)O)cc1)c1c(C)[nH]n(-c2ccccc2)c1=O,26,20,-3,20*,1,11,2
CCOC(=O)CN1C(=O)CC(c2ccc([N+](=O)[O-])cc2)C1=O (stereo not drawn),6,3,11,6,1,/,/
COc1ccc(CC(=O)Nc2ccc(OC)c(NC(=O)c3ccco3)c2)cc1,-7,20,-16,15*,-2,3,6
c1coc(-c2nnc(-c3ccco3)nn2)c1,54*,77*,49,33*,46*,77*,35*
CCCCOCCCNC(=O)C[C@@H]1C(=O)N2CCCC3=C2[C@@]1(C(=O)OCC)CCC3,/,-2,/,3,-3,/,/
COc1ccc(/C=N/NC(=O)c2ccc(C)cc2)cc1CN1CCN(c2ccc(F)cc2)CC1,-4,/,-11,/,/,/,/
Cc1c(C(=O)NCc2ccc3c(c2)OCCO3)sc(=O)n1Cc1ccccc1F,/,-2,/,1,0,/,/
Cc1ccc(CS/C(Nc2ccccc2C)=C(\C#N)C(=O)NCc2ccco2)c(C)c1,1,20,17,6,1,/,/
O=C(CCO)c1ccc(O)cc1,56*,28*,-1,16*,7,55*,28*
O=S(=O)(Nc1cccc(S(=O)(=O)N2CCCC2)c1)c1cccc(Br)c1,/,-1,-19,105*,-4,8,2
COc1cc(CNS(=O)(=O)CCl)cc(OC)c1OC,/,5,9,4,4,/,/
O=S1(=O)c2ccc(Br)cc2OC[C@H](Cc2ccccc2)N1Cc1cn(Cc2ccc(F)cc2)nn1,/,3,/,-1,0,/,/
CC(=O)Nc1nc(-c2ccccc2)ns1,5,2,-8,13*,-2,-1,6
COc1ccc(-c2cn(-c3ccc(C)cc3C)c(=S)[nH]2)cc1OC,3,-3,24,-6,19,/,/
CC(=O)Nc1ccc(OCc2cn(CC(=O)c3ccc(O)cc3)nn2)cc1,/,17,34,9,4,/,/
